HT1080 IDH1KD tx: qHTS for induction of synthetic lethality in tumor cells producing 2HG: qHTS for the HT-1080-IDH1KD cell line; AID 686971, 2013; 360,000 tested, 2% active; HT-1080 IDH1 knockdown viability, ATP luminescence, 48 h; Potency, µM (titrated, usually from 46.1 µM), without a hit: at the highest dose activity, negative = toxicity, most hits filed as cytotoxic;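 note: potency is the fitted concentration of half-maximal effect; 0% = DMSO wells and -100% = cell-free medium wells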
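Cytotoxicity counter-line: IDH1KD HT-1080, 48 h, CellTiter-Glo. Curves classed by r2, magnitude and activity.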
ELG1 repair inh: qHTS screen for small molecules that inhibit ELG1-dependent DNA repair in human embryonic kidney (HEK293T) cells expressing luciferase-tagged ELG1 | HEK293T ELG1-luciferase reporter, luminescence, 16 h; DNA damage induced by 5-fluorouridine | Potency, µM (top dose mostly 46.1 µM), inactives show top-dose activity change, negative = inhibition, usual class: inhibitors | 330,000 tested, 2.3% active; note: potency is the fitted concentration of half-maximal effect; nearly all actives have a fitted effect of over 55% in size
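Cells (2,000 per well) received 5-fluorouridine plus test compound or DMSO and were incubated 16 hr at 37 °C, 5% CO2. Luciferase activity was read by luminescence 30 min after ONE-Glo addition; signal suppression marked inhibition of damage-induced ELG1 function.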
DT40 TDP1 CPT: qHTS for Inhibitors of human tyrosyl-DNA phosphodiesterase 1 (TDP1): qHTS in cells in presence of CPT | chicken DT40 Tdp1-/-;hTDP1 cells + 20 nM CPT, ATP luminescence, 48 h | Potency, µM (series often up to 46.2 µM), for inactives: at the highest dose activity change, negative = growth inhibition, actives largely listed as inhibitors | 420,000 tested, 12% active; note: potency is the fitted concentration of half-maximal effect; nearly all actives have a fitted effect of over 55% in size
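Chicken DT40 Tdp1-/- cells stably complemented with human TDP1 were seeded at 400 cells/well in medium containing 20 nM camptothecin, exposed to pin-transferred compounds, and grown at 37 °C for at least 48 hr. Viability was read as ATP luminescence.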
DT40 TDP1 no CPT: qHTS for Inhibitors of human tyrosyl-DNA phosphodiesterase 1 (TDP1): qHTS in cells in absence of CPT. AID 686978, 2013. DT40 Tdp1-/- hTDP1 cells, no CPT, ATP luminescence, 48 h. 420,000 tested, 15% active. Potency, µM (series often up to 46.2 µM), for inactives: top-dose activity change, negative = growth inhibition, actives largely listed as inhibitors; note: potency is the fitted concentration of half-maximal effect; nearly all actives have a fitted effect of over 55% in size
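Cells were dispensed at 400 per well, compounds added by pin tool, plates incubated ≥48 hr at 37 °C, then CellTiter-Glo added for 30 min at room temperature before luminescence reading. Line: DT40 Tdp1-/- complemented with hTDP1; camptothecin omitted.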
HT1080NT lethal: qHTS for induction of synthetic lethality in tumor cells producing 2HG: qHTS for the HT-1080-NT fibrosarcoma cell line; HT-1080-NT fibrosarcoma viability, CellTiter-Glo ATP luminescence, 48 h; Potency, µM (top dose mostly 46.1 µM), for the others: at the top dose activity, negative = less viability, hits mostly cytotoxic; 360,000 tested, 1.6% active; AID 686970, 2013;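 note: NT is the 2HG producing partner of a matched IDH1 knockdown line; potency is the fitted concentration of half-maximal effect; 0% = DMSO-treated cells and -100% = media-only wells without cells; nearly all actives have a fitted effect of over 55% in size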
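HT-1080-NT; 750 cells/well; 5% FBS RPMI; 48 h compound, 37 degrees C; CellTiter-Glo luminescence; curve fitting and curve-class assignment.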
IL-1B inflam inh: qHTS for Inhibitors of Inflammasome Signaling: IL-1-beta AlphaLISA Primary Screen; THP-1 LPS/ATP IL-1B secretion, AlphaLISA, 16 h; hits give low values; activity change, % at 57.5 µM; 360,000 tested, 4.7% active; in the data active = activity change below about -50%; inconclusive = mostly about -30% to -49%
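THP-1 cells pretreated 1 hr with compounds (up to 57.5 uM final), then stimulated with LPS (250 ng/mL final) plus ATP (1.25 mM final); secreted IL-1B measured by AlphaLISA after 16 hr, decreased signal indicating inhibition.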
* hit, by the source's call; u = inconclusive; x = no result shown; [ ] = another dose, or the depositor's remark. Shown are actives, neighbours in structure and some others; about 19% of the full set was active somewhere. Unless noted, calls come from the whole dose curve; as a rule, active = well fitted curve in the direction sought with a large enough effect; inconclusive = small, poorly fitted or top-dose-only effect, or another doubt; inactive = no such curve, though single readings can be large; an effect the other way counts as inactive or inconclusive. Unless noted, % is set by controls: 0 for no effect and ±100 for the full control effect.

SMILES | HT1080 IDH1KD tx | ELG1 repair inh | DT40 TDP1 CPT | DT40 TDP1 no CPT | HT1080NT lethal | IL-1B inflam inh
CCc1cc(Cn2nc(-c3ccccc3)cc2C(=O)NCc2cccc(Br)c2)on1 | -12% | u | u | 16µM* | -5% | -53*
COc1ccc(NC(=O)CSc2nnc(-c3ccccc3Cl)n2Cc2ccco2)c(OC)c1 | -20% | u | -9% | -9% | -1% | u
Cc1cccc(Nc2nc(-c3ccccn3)cs2)n1 | 0.35µM* | u | 5.2µM* | 6.5µM* | 0.32µM* | 41
O=c1c2ccccc2c2ccccc2c(=O)n1Nc1ccccc1 | 13µM* | x | 6% | -5% | u | 1
O=C(CCCn1c(=S)[nH]c2cc3c(cc2c1=O)OCO3)N1CCN(C2CCCCC2)CC1 | 3% | -1% | u | -29% | 1% | 0
COc1ccccc1NC(=O)c1cnc(SCC(=O)NCC2CCCO2)n(C)c1=O (stereo unspecified) | -23% | -13% | 10µM* | u | -40% | -97*
COc1ccc(NC(=O)c2nnn(-c3ccc(C(C)C)cc3)c2C)c(OC)c1 | x | x | 0% | u | x | x
Cc1ccc(NC(=O)c2cc(-c3ccccc3)nn2-c2ccccc2)c(Br)c1 | 14% | 10% | 15µM* | u | 22% | -3
Cc1cc(Br)ccc1NC(=O)CN(C)Cc1cccs1 | 10% | 3% | -25% | u | 15% | -16
COc1ccc(NC2CCCN(C(=O)CCOc3ccccc3)C2)cc1 (stereo unspecified) | 3% | -10% | u | -17% | 14% | -13
C[C@H](CO)N1C[C@H](C)[C@@H](CN(C)S(=O)(=O)c2cccs2)Oc2ccc(NS(=O)(=O)c3ccccc3)cc2C1=O | -4% | 9.2µM* | u | u | -5% | -17
c1ccc(CN2CCN(c3cnc4ccccc4n3)CC2)cc1 | -2% | u | -24% | u | 0% | 22
COc1ccccc1N1CCN(Cc2cc3c(cc2O)OCO3)CC1 | 13% | 3% | -7% | -17% | 0% | -21
Cc1ccc(Cn2c(C)c3cnn(CC(=O)N4CCN(c5ccc(F)cc5)CC4)c(=O)c3c2C)cc1 | x | x | 10µM* | 12µM* | x | x
CC1=C(c2ccc(C)c(C)c2)S(=O)(=O)N=C1N1CCN(c2cccc(C(F)(F)F)c2)CC1 | x | x | 0% | -4% | x | x
Cn1c2c(c(=O)n(C)c1=O)C(c1ccc(Br)cc1)C(C#N)=C(N)N2 (stereo unspecified) | -3% | 2% | u | 23µM* | -2% | 13
CCOC(=O)C1(C)CCN1C(=O)CSc1ccccc1 (stereo unspecified) | u | x | -3% | 3% | 26% | 26
Cc1cccc(NC(=O)c2oc3ccc(S(=O)(=O)N4CCC5(CC4)OCCO5)cc3c2C)c1C | x | x | 16µM* | 18µM* | x | x
Cc1ccc(OCC(=O)Nc2cc(S(=O)(=O)N3CCOCC3)ccc2N2CCCC2)cc1 | 4% | u | -29% | u | 6% | -26
Cc1nc(NC(=O)C(C)Oc2cccc(Cl)c2)sc1C(=O)N(C)C (stereo unspecified) | 7% | u | u | u | 6% | 0
CC(C)NC(=O)c1ccc(COc2cccc3ccccc23)o1 | -15% | x | u | 18µM* | -6% | -14
COc1ccc(N2CCN(C(=O)CSc3ncnc4scc(-c5ccc(C)cc5)c34)CC2)cc1 | -17% | x | u | 16µM* | -14% | -23
COc1cccc(OC)c1C(=O)Nc1ccc(Br)c(C(=O)c2ccccc2)c1 | -2% | -24% | u | 16µM* | -29% | -5
CCOc1ccc(C(=O)OCC(=O)N2CCCC2)cc1OCC | 3% | 2% | 16% | -12% | 0% | 7
O=C(COc1cccc(NC(=O)c2cccc([N+](=O)[O-])c2)c1)c1ccc(F)cc1 | u | u | u | 13µM* | -23% | u
SMILES | HT1080 IDH1KD tx | ELG1 repair inh | DT40 TDP1 CPT | DT40 TDP1 no CPT | HT1080NT lethal | IL-1B inflam inh
Cc1noc(C)c1COc1ccc(C(=O)OCC(=O)N2CC3(C)CC2CC(C)(C)C3)cc1 (stereo unspecified) | -17% | u | u | 18µM* | -5% | 17
CC1CCN(c2c(NCC3CCC(C(=O)N4CCc5ccccc5C4)CC3)c(=O)c2=O)CC1 (stereo unspecified) | 2% | 9.2µM* | u | u | 0% | -1
Cc1nc(SC(C(=O)c2ccccc2)c2ccccc2)nc2ccccc12 (stereo unspecified) | -18% | -2% | u | u | -12% | 40
CC(C)OCCCNC(=O)c1nn(C)c2c1CSc1ccccc1-2 | x | x | u | 21µM* | x | x
CCCCC(C(=O)NC1CCCC1)N(C(=O)c1snc(C(N)=O)c1N)c1ccc(OCC)cc1 (stereo unspecified) | 2% | u | u | u | 5% | u
Cc1c(OC(C)C(=O)NCCCn2ccnc2)ccc2c3c(c(=O)oc12)CCC3 (stereo unspecified) | -7% | 9% | -24% | 5% | 5% | 12
c1ccc(COc2ccc(CNn3cnnc3)cc2)cc1 | 2% | u | -7% | -11% | -2% | 11
COc1ccc(-n2c(SC3CCOC3=O)nc3ccccc3c2=O)cc1Cl (stereo unspecified) | 2% | 3% | 13µM* | u | -3% | -13
COc1cccc(CNC(=O)CN2C(=O)CCn3nc(-c4cn(C)c5ccccc45)cc32)c1OC | x | x | -1% | 4% | x | x
Nc1nnc(/C=C/c2ccccc2)s1 | -1% | u | 11% | -4% | -8% | -2
CCc1nc(N2CCN(C(C)=O)CC2)c2c3c(sc2n1)CC(C(C)(C)C)CC3 (stereo unspecified) | 0% | u | u | 12µM* | -2% | 4
Cn1c(=O)n(CC(=O)OCc2ccccc2)c(=O)c2c1nc1n2CCCN1C1CCCCC1 | -3% | x | u | 23µM* | 1% | 4
COc1ccc(CCNC(=O)c2cc3c(=O)n4ccccc4nc3n(CC3CCCO3)c2=N)cc1OC (stereo unspecified) | 6% | u | 21µM* | u | 4% | -14
Cc1ccc(OCCOCCn2ccnc2)c(Br)c1 | -7% | u | -26% | 23µM* | -1% | -10
CCC(C)(C)n1nnnc1C(c1ccc(O)c(OC)c1)N1CCc2ccccc2C1 (stereo unspecified) | u | -3% | 7.3µM* | 13µM* | 3%[9.24 µM] | 17
O=C(Nc1cccc(-c2csc(Nc3cccc(C(F)(F)F)c3)n2)c1)c1cc([N+](=O)[O-])cc(C(F)(F)F)c1 | -5% | 2.6µM* | 7.3µM* | 5.8µM* | -2% | 4
O=C(CSc1nnc(-c2ccccc2F)n1C1CC1)N1CCCC1 | -2% | x | -3% | -4% | 0% | -5
Cc1nc(CS(=O)(=O)c2ccc(Cl)cc2)cc(Sc2ccc(Cl)cc2)n1 | 2%[9.24 µM] | 21µM* | -8% | u | -11% | -7

Screens: PubChem, National Center for Advancing Translational Sciences (NCATS)
